The compounds below were run on DDR1.
`Cn1cc(-c2ccc3c(c2)CCN3C(=O)Cc2cccc(C(F)(F)F)c2)c2c(N)ncnc21` [GSK2606414] showed a Kd of 280 nM. With `O=C(Nc1ccccc1)Nc1ccc(Oc2ccc3nccn3n2)cc1` the Kd was 9.3 nM. Compound `FC(F)(F)c1ccc(-c2nn3ncccc3c2-c2ccnc(Nc3cccc(C(F)(F)F)c3)n2)cc1` [GW828205] has a Kd of over 10000 nM. `COc1ccc(-c2oc3ncnc(N)c3c2-c2ccc(OC)cc2)cc1` [SB-589132] was tested, and the Kd was 650 nM. For `Fc1ccc(Nc2nccc(-c3c(-c4ccc(Cl)cc4)nn4ncccc34)n2)cc1F` [GW829058], the Kd was 750 nM.

These compounds were tested on T1, DMPK2.
T1 construct: gene CDC42BPG
With `CNc1nccc(-c2c(-c3ccc(F)cc3)ncn2CCCN2CCOCC2)n1` [SB-222516] the Kd was over 10000 nM. `Clc1cccc(-c2nc(Nc3ccncc3)c3ccccc3n2)c1` [GW873004] showed a Kd of over 10000 nM. Work on `CCCc1ccc(S(=O)(=O)NC2CCN(c3ccnc(Nc4ccc(OC)cc4)n3)C2)cc1` (centres unmarked) [GSK1379737] yielded a Kd of over 10000 nM.

— paper PMC5540273 (PLoS ONE, 2017)
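Further: kd values determined as follow-up on hits from a single-replicate KINOMEscan panel screen.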
